7 molecules from PubChem BioAssay (Tox21) can be followed below.

A short description of assay [1]: qHTS assay to identify small molecule agonists of the hypoxia (HIF-1) signaling pathway - cell viability counter screen (AID 1224844; calls by dose curve; also: nearly all actives have a fitted effect of over 50% in size). The gist of the method: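 HRE-bla ME-180 cells, 2,000/well in 0.5% dialyzed FBS medium, treated 17 h at 37C with compounds. Viability read in the same wells as the bla reporter, by CellTiter-Glo luminescence after 30 min at room temperature.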
(In general: qHTS replaces the single test concentration by a dilution series.)

Assay [2] in a line: qHTS assay to identify small molecule agonists of H2AX (AID 1224845; active = well fitted activation curve with a large enough effect in the signal ratio in the repeat runs, not every such curve was filed as active; the % refers to the signal ratio). Put shortly:
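Wild-type CHO-K1 cells, plated overnight, exposed 3hr at 37C to 15 concentrations (0.76% DMSO final). Lysed, then HTRF anti-pH2AX (S139) cryptate and anti-H2AX-d2 antibodies, 24 hr room temperature; 665/620 nm emission read.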

A short description of assay [3]: qHTS assay to identify small molecule agonists of the hypoxia (HIF-1) signaling pathway (AID 1224846; active = well fitted activation curve with a large enough effect in the signal ratio in the repeat runs, not every such curve was filed as active; the % refers to the signal ratio). Put shortly:
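HRE-bla ME-180 beta-lactamase reporter cells in medium with 0.5% dialyzed FBS, pre-incubated 5 h then exposed to compounds 17 h at 37C, 5% CO2; reporter induction read with CCF4-AM FRET substrate.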

A short description of assay [4]: qHTS assay to identify small molecule agonists of H2AX - cell viability counter screen (AID 1224847; calls by dose curve; also: top concentration of the series differs between compounds; nearly all actives have a fitted effect of over 30% in size). The gist of the method:
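Cytotoxicity counter screen in wild-type CHO-K1 cells: a 3 hr compound treatment at 37C across 15 concentrations, followed by CellTiter-Glo luminescence to gauge viable cells.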

Assay [5] in a line: qHTS RealTime-Glo MT Cell Viability Assay in HepG2 cells - 24 hour (AID 1224867). Also: nearly all actives have a fitted effect of over 50% in size. Put shortly:
(§1)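 Real-time, nonlytic viability: 600 HepG2 cells/well mixed with NanoLuc enzyme plus prosubstrate; 5 h settle, compound (DMSO) added by pintool; luminescence monitored over 40 h at 37 C.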

Assay [6] is described as follows: qHTS RealTime-Glo MT Cell Viability Assay in HEK293 cells - 32 hour (AID 1224868). Also: top concentration of the series differs between compounds; nearly all actives have a fitted effect of over 50% in size. The gist of the method:
(§2)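 Cells + reagent dispensed (600 cells/well, HEK293) → 5 h at 37 C/5% CO2 → 23 nL compound in DMSO pinned → 40 h at 37 C → luminescence read at 0, 8, 16, 24, 32, 40 h.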

Assay [7] in a line: A CellTox Green Cytotoxicity Assay to monitor cytotoxicity in HEK293 cells - 0 hour (AID 1224869). Also: nearly all actives have a fitted effect of over 50% in size. The gist of the method: (§3)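 HEK293 cells, 600/well, were preincubated 5 hours and then exposed to compounds at 37 C for up to 40 hours. A cell-impermeant cyanine dye staining dead-cell DNA was read by fluorescence at 0, 8, 16, 24, 32 and 40 h time points.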
A short description of assay [8]: qHTS RealTime-Glo MT Cell Viability Assay in HepG2 cells - 40 hour (AID 1224870). Also: nearly all actives have a fitted effect of over 50% in size. The gist of the method:
(§4)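 HepG2 cells (600/well) mixed with RealTime-Glo MT reagent, settled 5 h at 37 C/5% CO2 before compound addition. Nonlytic NanoLuc luminescence from viable-cell prosubstrate reduction read repeatedly during 40 h treatment at 37 C.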

A short description of assay [9]: A CellTox Green Cytotoxicity Assay to monitor cytotoxicity in HEK293 cells - 40 hour (AID 1224871). Also: nearly all actives have a fitted effect of over 45% in size. Put shortly: as §3
Assay [10] is described as follows: qHTS RealTime-Glo MT Cell Viability Assay in HEK293 cells - 16 hour (AID 1224872). The gist of the method:
as §2

A short description of assay [11]: qHTS RealTime-Glo MT Cell Viability Assay in HepG2 cells - 8 hour (AID 1224873). Also: nearly all actives have a fitted effect of over 55% in size. The gist of the method:
as §4

The nature of assay [12]: qHTS RealTime-Glo MT Cell Viability Assay in HEK293 cells - 40 hour (AID 1224874). Also: nearly all actives have a fitted effect of over 50% in size. The conditions noted are these: RealTime-Glo luminescence; max response: stronger effect = lower value. Put shortly: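 600 cells/well were plated with the nonlytic NanoLuc/prosubstrate reagent, pre-incubated 5 h, then given 23 nL of compound in DMSO. Incubation at 37 C for 40 h, with luminescence from viable-cell-reduced substrate read repeatedly from 0 h.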

A short description of assay [13]: A CellTox Green Cytotoxicity Assay to monitor cytotoxicity in HEK293 cells - 24 hour (AID 1224875). Also: nearly all actives have a fitted effect of over 45% in size. Put shortly:
as §3

A short description of assay [14]: A CellTox Green Cytotoxicity Assay to monitor cytotoxicity in HepG2 cells - 16 hour (AID 1224876). Also: nearly all actives have a fitted effect of over 45% in size. Put shortly: (§5)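 HepG2 cells, 600/well, preincubated 5 h with CellTox Green dye, then exposed to Tox21 compounds in DMSO at 37 C for up to 40 h. Dead-cell DNA fluorescence read at the indicated time point.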
Assay [15] can be described thus: qHTS RealTime-Glo MT Cell Viability Assay in HepG2 cells - 32 hour (AID 1224877). Also: nearly all actives have a fitted effect of over 55% in size. Put shortly: as §1
Assay [16] in a line: A CellTox Green Cytotoxicity Assay to monitor cytotoxicity in HepG2 cells - 24 hour (AID 1224878). Also: nearly all actives have a fitted effect of over 45% in size. The gist of the method:
as §5

Assay [17] is described as follows: A CellTox Green Cytotoxicity Assay to monitor cytotoxicity in HepG2 cells - 40 hour (AID 1224879). Also: nearly all actives have a fitted effect of over 40% in size. Also: potency is read from the fitted curve at half-maximal effect. The gist of the method: as §5
Assay [18] is described as follows: qHTS assay to identify small molecule antagonists of the estrogen related receptor (ERR) signaling pathway from Tox21 library (AID 1224848). Also: nearly all actives have a fitted effect of over 50% in size. The gist of the method:
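ERR reporter cell line (from NTP) seeded 2,000 cells/well, rested 6 h at 37 C/5% CO2, then pin-dosed with compounds in DMSO. After 18 h at 37 C, ONE-Glo added; luminescence read after 30 min at room temperature.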

Assay [19] can be described thus: qHTS assay to identify small molecule agonists of the estrogen related receptor (ERR) signaling pathway from Tox21 library (AID 1224849; calls by dose curve; also: nearly all actives have a fitted effect of over 15% in size). The conditions noted are these: ERR reporter cell line, ONE-Glo luciferase, 18 h. The gist of the method:
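ERR reporter cells (NTP line) pre-incubated 6 hours at 37 C, then exposed to compounds for 18 hours at 37 C. ONE-Glo luciferase luminescence was read after 30 minutes at room temperature.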

Values joined by “and” are separate entries in the source; they are usually repeats but may differ in a detail not shown here. Identical values can stand only once. Values without a mark were called inactive. Results filed as inconclusive are left out. Active and inactive are the calls of the source. Unless noted, calls follow the shape of the dose curve; as a rule, active = well fitted curve in the direction sought with a large enough effect in the repeat runs; inconclusive = weak or mixed curves; inactive = no such curve, though single readings can be large; an effect the other way counts as inactive or inconclusive.
% is scaled to controls: 0 for no effect and ±100 for the full control effect.

On to `CNc1cnn(-c2cccc(C(F)(F)F)c2)c(=O)c1Cl`, for which the Potency result in assay [1], in assay [2], in assay [4], in assay [6], in assay [7] and in [9] was “inactive” in each case. In addition, the Potency entry in [13], in assay [14], in assay [16] and in assay [17] was “inactive” in each case. Besides, the result in assay [3], in assay [5], in assay [8], in assay [10], in assay [11] and in assay [15] was inactive. The max response in assay [12] is -24.9% and -29.1%.

Regarding `CCSC(=O)N1CCCCCC1`, the Potency result in assay [1], in assay [2], in assay [4], in assay [18], in assay [6] and in [7] was “inactive” in each case. For the same molecule, the Potency entry in assay [9], in [13], in [14], in assay [16] and in assay [17] was “inactive” throughout. Further, the molecule was classed as inactive in assay [3], in assay [5], in assay [8], in [10], in [11] and in [15]. Also, the activity change, positive = activation in assay [19] (at 92.4 µM (top of the series)) was -10.2% and -0.0309%.

`O=C(O)Cc1ccccc1`: the Potency entry in [1], in assay [2], in assay [4], in assay [18], in assay [6] and in assay [7] was “inactive” throughout. For the same molecule, the Potency result in assay [9], in assay [13], in [14] and in [17] was “inactive” throughout. For the same molecule, the result in assay [3], in assay [5], in [8], in [10], in [11] and in [15] was inactive. In addition, the activity change, positive = activation in assay [19] (at 42.5 µM (top of the series)) is -0.0869%; in assay [19] (at 92.4 µM (top of the series)), -3.48%.

As for `CC[N+](=O)[O-]`, the Potency entry in assay [1], in assay [2], in assay [4], in assay [6], in assay [7] and in [9] was “inactive” throughout. For the same molecule, the Potency result in [13], in assay [14], in assay [16] and in assay [17] was “inactive” in each case. For the same molecule, the outcome in assay [3], in [5], in [8], in assay [10], in assay [11] and in [15] was inactive. The max response in assay [12] was 7.02% and 16.9%.

Consider `Cl/C=C/Cl`, for which the Potency entry in assay [1], in assay [2], in assay [4], in assay [6], in assay [7] and in [9] was “inactive” each time. The Potency entry in assay [13], in [14], in assay [16] and in assay [17] was “inactive” in each case. Besides, the outcome in assay [3], in assay [5], in [8], in [10], in assay [11] and in assay [15] was inactive. Moreover, in assay [12], the max response was -5.85% and -1.58% and 0.395%.

In the case of `O=C(O)COc1ccccc1`, the Potency entry in assay [1], in assay [2], in [4], in [6], in [7] and in [9] was “inactive” throughout. The Potency entry in assay [13], in [14] and in assay [17] was “inactive” each time. In addition, the molecule was classed as inactive in [3], in assay [5], in assay [8], in assay [10], in assay [11] and in [15]. Besides, the max response in assay [12] was -2.67% and 2.52% and 5.65%.

Take `COC(=O)Nc1cccc(OC(=O)Nc2cccc(C)c2)c1`: the Potency entry in [1], in assay [2], in [4], in [18], in assay [6] and in [7] was “inactive” throughout. Besides, the Potency result in [9], in assay [13], in assay [14] and in assay [16] was “inactive” each time. The molecule was classed as inactive in assay [3], in assay [5], in [8], in assay [10], in assay [11] and in [15]. The activity change, positive = activation in assay [19] (at 92.4 µM (top of the series)) is 26.6% (active) and 34.9% (active). Further, the max response in assay [12] was 3.85% and -5.62%. The Potency in [17] is 49 µM (active).
